MazEF act = activators of E. coli MazEF toxin-antitoxin RNase, primary screen, biochemical, fluorescence, uHTS; Endoribonuclease toxin MazF (Escherichia coli (strain K12)), P0AE70; FAM/BHQ RNA-DNA oligo cleavage fluorescence, 5 h; activation, % at 20 µM; actives 0.32% (n = 350,000); in the data active means activation above about 50%
Target sequence (P0AE70 whole entry, looked up): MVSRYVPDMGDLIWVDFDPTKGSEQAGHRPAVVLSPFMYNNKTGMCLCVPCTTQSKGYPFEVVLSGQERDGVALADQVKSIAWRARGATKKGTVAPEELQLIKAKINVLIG
Anthrax LF inh2 = Bacillus anthracis LF protease inhibitors, primary screen, biochemical, multiplex microsphere, MLPCN library; inhibition, % at 10 µM; Lethal factor (Bacillus anthracis), P15917; AID 588501, 2011; actives 0.12% (n = 360,000); multiplex microsphere protease cleavage assay; further: plate controls were buffer without enzyme for full effect and enzyme alone for no effect
Autofluor counter = counter-screen for toxin protease inhibitors: compound fluorescence | compound autofluorescence counterscreen, microsphere flow cytometry; active compounds read high | AID 624483 | fluorescence intensity (concentration not given with the values) | actives 3.1% (n = 360,000); in the data active means fluorescence intensity above about 16000; inconclusive means no clear call, values can overlap the other calls
BoNT-F LC inh = BoNT/F light chain protease inhibitors, primary screen, biochemical, flow cytometry, MLPCN library; Botulinum neurotoxin type F light chain protease (Clostridium botulinum); Multiplex microsphere protease cleavage assay; inhibition, % at 10 µM; actives 0.22% (n = 360,000); AID 588497, 2011; in the data active means inhibition above about 35%, passing the limit was not always enough; inconclusive means no clear call, values can overlap the other calls; further: plate controls were buffer without enzyme for full effect and enzyme alone for no effect
BoNT A protease = BoNT/A light chain protease inhibitors, primary screen, biochemical, flow cytometry, MLPCN library. inhibition, % at 10 µM. multiplex microsphere protease substrate cleavage. actives 0.17% (n = 360,000). Botulinum neurotoxin type A light chain protease (Clostridium botulinum A str. ATCC 3502); further: plate controls were buffer without enzyme for full effect and enzyme alone for no effect
Starred values were filed as active, the others as inactive; ? = inconclusive; / = no result shown. This is a sample that favours compounds with a hit; in the whole collection about 3.7% have one here. Unless noted, no stated cut-off is given here; in the data, active means inhibition above about 30%; inconclusive means no clear call, values can overlap the other calls; inactive means below that.

SMILES | MazEF act | Anthrax LF inh2 | Autofluor counter | BoNT-F LC inh | BoNT A protease
O=C(O)C1CC(=O)N(c2ccc(OCc3ccccc3)cc2)C1 (centres undefined) | 3 | 1 | 21268* | 4 | 3
CCOc1cc(NS(=O)(=O)c2ccc(Cl)cc2)c(OCC)cc1NC(=O)CC(C)C | -13 | -4 | 11392 | -19 | -1
CC(=O)Nc1ccc(S(=O)(=O)NC2(C(F)(F)F)NC(=O)N(C3CCCC3)C2=O)cc1 (centres undefined) | -7 | -2 | 22547* | -2 | 0
COc1ccc(NCc2nnc(SCC(=O)Nc3nc(-c4ccccc4)cs3)n2-c2ccccc2)cc1 | -3 | 1 | 2117 | -1 | 0
CC(=O)N(Cc1cc2cc(C)c(C)cc2n2nnnc12)CC1COCCO1 (centres undefined) | 8 | -1 | 22636* | 2 | 2
Cc1[nH]c2ccccc2c1C(=O)C(C)OC(=O)C1CCC1 (centres undefined) | -1 | 2 | 4313 | 0 | 3
Cc1noc(C)c1CSc1nnc(-c2cc(Cl)ccc2Cl)n1N | -6 | -6 | 10362 | 0 | 0
CCOC(=O)Cn1c(=O)oc2cc(S(=O)(=O)N(CCN(C)C)Cc3ccccc3)ccc21 | -4 | -5 | 23509* | -4 | -2
CS(=O)(=O)Nc1ccccc1C(=O)Nc1ccccc1Cl | 4 | -4 | 2298 | -1 | -1
CCc1ccc(CCC(=O)Nc2nc(CC(C)=O)ns2)o1 | 8 | -2 | 16142* | 1 | 1
COc1cccc2c1OC[C@@H](CO)[C@H]2N(C)C(=O)Nc1ccc(Cl)cc1 | 0 | -1 | 21011* | 10 | 6
C[C@H](CO)N1C[C@H](C)[C@@H](CN(C)C(=O)Nc2ccc3c(c2)OCCO3)OCc2cnnn2CCCC1=O | 7 | -9 | 3826 | 3 | 0
COc1ccc(CN2CCC[C@]3(N[C@H](c4ccc(OC)cc4)[C@@H]4C(=O)N(C)C(=O)[C@@H]43)C2=O)cc1 | 9 | 0 | 2823 | -8 | 0
COc1cccc(C2CC(c3ccccc3OC)n3ncnc3N2)c1 (centres undefined) | 8 | -5 | 5909 | 5 | 0
Cc1cccn2c(=O)c3c(nc12)N1CCc2ccccc2C1C1(C3)C(=O)NC(=O)N(C)C1=O (centres undefined) | 2 | -3 | 19729* | 0 | 1
CC(=O)c1ccc(OC(=O)C(CCS(C)(=O)=O)N2C(=O)c3ccccc3C2=O)cc1 (centres undefined) | -2 | 0 | 21318* | -1 | -2
Cc1onc(-c2ccccc2Cl)c1C(=O)Nc1ccc(-c2cn3cccnc3n2)cc1 | -4 | -2 | 16485* | 0 | ?
Cc1ccc(N2CC(C(=O)OCC(=O)C(C)(C)C)CC2=O)cc1 (centres undefined) | 9 | -4 | 23049* | -2 | 0
CCOC(=O)C1CCN(C(=O)N(C)C)CC1 | -7 | -3 | 23160* | 1 | 0
O=C1CN(c2ccccc2Cl)C(=O)CN1c1ccccc1Cl | 4 | -2 | 23954* | -4 | -1
COC1OC2COC(c3ccccc3)OC2C2OC12 (centres undefined) | 6 | -2 | 4013 | -5 | 0
CC(C)c1ccc(S(=O)(=O)NCCCN2CCOCC2)cc1 | 4 | -1 | 2783 | -4 | 0
O=C(NC(Cc1c[nH]c2ccccc12)C(=O)O)c1ccc(Br)cc1 (centres undefined) | -2 | -2 | 2115 | -7 | 0
CCn1c(Cc2ccccc2)nnc1SCC(=O)Nc1cc(C)on1 | 3 | -4 | 21460* | 3 | 3
CC(=O)c1ccc(NC(=O)c2ccc3nc(-c4ccco4)c(-c4ccco4)nc3c2)cc1 | 4 | 5 | 3806 | ? | 14
SMILES | MazEF act | Anthrax LF inh2 | Autofluor counter | BoNT-F LC inh | BoNT A protease
O=C(O)CCNC(=O)CCCn1nnc2ccccc2c1=O | 4 | -11 | 20247* | -95 | -19
O=C(Nc1ccccn1)c1cc(-n2cnnc2)ccc1Cl | 4 | -2 | 4892 | 1 | 1
CCC1(C)Cc2c(sc3c2c(=O)n(C)c2nnc(SCC(=O)c4ccccc4)n32)CO1 (centres undefined) | 3 | 2 | 20408* | 11 | 5
CCCCOC(=O)CNc1n[nH]c(=S)[nH]c1=O | -1 | 0 | 21415* | 6 | ?
Cc1ccc([C@H]2N[C@]3(CCCN(Cc4ccc(F)cc4)C3=O)[C@H]3C(=O)N(C)C(=O)[C@@H]23)cc1 | -10 | 1 | 3827 | -6 | 0
CCOC(=O)c1c(C)c(C(=O)NCc2ccc3c(c2)OCO3)c(C)n1CC | 1 | 1 | 2126 | -2 | 0
Nc1cc(N)nc(SCC(=O)NCC2CCCO2)n1 (centres undefined) | -3 | -1 | 20538* | -1 | ?
COc1ccc2oc(C(=O)N(C)Cc3ccc(OC(F)F)cc3)c(C)c2c1 | -4 | 4 | ? | 2 | -1
COc1ccc(-c2[nH]ncc2-c2cnn(-c3ccccc3)c2)c(O)c1 | -1 | -1 | 22408* | -4 | 0
COC(=O)[C@H](Cc1ccccc1)NC(=O)/C=C/[C@H]1O[C@@H](n2cc(C)c(=O)[nH]c2=O)C[C@@H]1O | / | -8 | 6385 | -16 | -2
COc1cccc(-c2cc(C(=O)NCCN3CCOCC3)no2)c1 | 2 | 0 | 17375* | -5 | -3
O=C(CCc1ccc(S(=O)(=O)N2CCOCC2)cc1)NCCc1ccccn1 | 3 | -2 | 21908* | -2 | ?
CCOC(=O)Nc1ccc(S(=O)(=O)Nc2nc(C)cc(C)n2)cc1 | -8 | 0 | 24252* | -6 | -4
CCN(CC)c1ccc(/C=C2\C(=O)c3ccc(C(=O)O)cc3C2=O)cc1 | 52* | 37* | 9698 | 64* | 14
CCn1cc(C(=O)N2CC(C)CC(C)C2)c(=O)c2cc(S(=O)(=O)N3CCOCC3)ccc21 (centres undefined) | 3 | 1 | 24578* | -4 | -2
CC(C)=CCc1cc(-c2oc3cc(O)cc(O)c3c(=O)c2O)ccc1O | 57* | -14 | 4124 | -16 | 0
CC(=O)NNC(=O)c1csc(-c2csc(C)n2)n1 | -9 | -8 | 3836 | ? | ?
O=C(CSc1nc2cc(Cl)ccc2s1)NCC1CCCO1 (centres undefined) | -9 | 0 | 2787 | -5 | 0
CN(C(=O)c1cccc(NC(=O)Cc2ccc(NC(=O)C3CCCN(S(=O)(=O)c4cccc([N+](=O)[O-])c4)C3)cc2)c1)C1CCCCC1 (centres undefined) | -7 | -4 | 3964 | -7 | 0
Nn1c(SCc2nc3ccccc3[nH]2)nnc1-c1cccnc1 | 1 | -2 | 22326* | 0 | 0
O=C(/C=C/c1c(F)cccc1Cl)Nc1cccnc1 | 4 | -17 | 4188 | ? | 0
O=c1oc(-c2cccs2)nc2c1cnn2-c1ccccc1 | 13 | 1 | 16820* | -5 | ?
COC(=O)C1[C@H]2C(=O)N(Cc3cccs3)C[C@]23C=C[C@H]1O3 (some centres undefined) | -2 | -1 | 23081* | -3 | -1
COc1cccc(-c2nc3ccc(O)cc3c(=O)o2)c1 | -11 | -1 | 23859* | -3 | ?
O=C(CSc1ccc2nnc(-c3ccc(F)cc3)n2n1)NCC1CCCO1 (centres undefined) | 3 | -3 | 15978 | -3 | ?
COc1ccc(Nc2nc(C(C)(C)C)nc3c2nnn3Cc2ccccc2Cl)cc1OC | -6 | -4 | 3128 | -12 | 0
